# From the supplement of paper PMC10127200
# Where a name gives a salt, the structure may show the parent alone.
# Tests used:
# Assay in all cases: Euclidean distance of Cell Painting phenotypic profile (signed KS, 77 features) to DMSO centroid (dimensionless distance); 5 or 10 uM (library dependent); higher = stronger phenotypic change vs DMSO (phenoactivity)
# Details in all cases: 48 h
# 786-O = system: 786-O
# Procedure, shortened: (§1)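 Harmony extracted 77 features from 20X confocal images (9 fields/well) of stained cells, scoring each as a signed Kolmogorov-Smirnov statistic against same-plate vehicle wells. The cells, five cancer lines and a healthy fibroblast line, had received library compounds for 48 h at 10 or 5 uM depending on library, with 0.1% DMSO final. Phenoactivity is the Euclidean distance from each plate-position-corrected, correlation-weighted, top-dose replicate-averaged profile to the median vehicle profile.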
# A549 = system: A549
# Procedure, shortened: as §1
# DU145 = system: DU145
# Procedure, shortened: as §1
# FB = system: FB
# Procedure, shortened: as §1
# HEPG2 = system: HEPG2
# Procedure, shortened: as §1
# OVCAR4 = system: OVCAR4
# Procedure, shortened: as §1
Compound,Euclidean distance (786-O),Euclidean distance (A549),Euclidean distance (DU145),Euclidean distance (FB),Euclidean distance (HEPG2),Euclidean distance (OVCAR4)
O=c1ncccn1[C@@H]1O[C@H](CO)[C@@H](O)[C@H]1O [Zebularine],1.2,1,0.895,0.816,0.887,0.492
Cc1cn([C@H]2C=C[C@@H](CO)O2)c(=O)[nH]c1=O [Stavudine (d4T)],1.64,1.46,0.564,0.969,0.716,1.06
COc1cc(C(=O)O)ccc1NC(=O)[C@@H]1N[C@@H](CC(C)(C)C)[C@](C#N)(c2ccc(Cl)cc2F)[C@H]1c1cccc(Cl)c1F [Idasanutlin (RG-7388)],1.61,1.57,1.55,1.43,1.15,1.59
Cc1cc(NS(=O)(=O)c2ccc(N)cc2)nc(C)n1 [sulfaisodimidine],0.897,0.563,0.503,0.948,0.529,0.686
CC(C)Cn1cnc2c(N)nc3ccccc3c21 [Imiquimod],0.967,1.15,0.652,0.784,0.448,0.537
CC(C)C[C@H](NC(=O)[C@@H](NC(=O)c1cccc(-c2ccccc2)n1)[C@@H](C)O)B(O)O,4.27,4.06,4.4,3.55,4.77,5.53
Cc1cc([C@@H](C)Nc2ccccc2C(=O)O)c2nc(N3CCOCC3)cc(=O)n2c1,1,1.82,1.52,1.71,1.59,3.2
Fc1cc(-c2cccc3ncc(-c4cnn(C5CCNCC5)c4)nc23)cc(F)c1CN1CCOCC1,2.09,3.31,2.11,3.84,2.39,1.28
CCCCOCCOCCOCc1cc2c(cc1CCC)OCO2 [Piperonyl butoxide],0.659,1.99,0.875,0.892,1.06,1.04
CC(C)(C)NC(=O)[C@@H]1CN(Cc2cccnc2)CCN1C[C@@H](O)C[C@@H](Cc1ccccc1)C(=O)N[C@H]1c2ccccc2C[C@H]1O [Indinavir Sulfate],0.896,0.551,0.801,0.953,0.739,1.27
COc1ccc2c(Oc3ccc(NC(=O)c4c(C)n(CC(C)(C)O)n(-c5ccccc5)c4=O)nc3)ccnc2c1,1.16,1.01,1.02,3.08,0.897,0.976
Cc1cc(C2CCCCC2)n(O)c(=O)c1 [Ciclopirox],2.74,2.85,2.81,3.29,3.45,3.51
CN1CCOC(c2ccccc2)c2ccccc2C1 (stereo not given) [Nefopam HCl],1.21,0.668,0.813,1.07,0.77,1.29
CC(=O)N1CCN(CCOc2ccc(C3CCN(C4=Nn5c(nnc5C(F)(F)F)CC4)CC3)cc2)CC1,1.54,0.992,1.22,1.76,2.06,2.66
N[C@H]1CONC1=O [L-Cycloserine],0.838,0.531,1.03,1.02,0.788,1.56
O=c1ccc2ccc(O)c(O)c2o1 [Daphnetin],1.49,0.859,0.975,1.15,1.18,0.972
CN(C)C/C=C/C(=O)Nc1cc2c(Nc3ccc(F)c(Cl)c3)ncnc2cc1O[C@H]1CCOC1 [Afatinib (BIBW2992) Dimaleate],4.65,3.63,5.93,5.45,4.62,4.49
O=C1c2ccccc2C(=O)c2c1ccc(O)c2O [Alizarin],1.65,1.45,1.35,1.58,1.48,1.07
COCCCN1CCC(NC(=O)c2cc(Cl)c(N)c3c2OCC3)CC1 [Prucalopride Succinate],0.846,1.22,1.04,1.4,0.733,1.47
CC(=O)[C@H]1CC[C@H]2[C@@H]3C[C@H](C)C4=CC(=O)CC[C@]4(C)[C@H]3[C@@H](O)C[C@]12C [Medrysone],1.22,1.8,1.96,1.72,0.963,1.81
CC(=O)OCC(CCn1cnc2cnc(N)nc21)COC(C)=O [Famciclovir],1,0.742,0.892,0.846,0.598,1.57
O=S(=O)(c1cccc2cnccc12)N1CCCNCC1 [Fasudil (HA-1077) HCl],1.52,0.649,1.94,0.846,1.28,0.851
Cc1c(OCC(F)(F)F)ccnc1C[S@@+]([O-])c1nc2ccccc2[nH]1 [Dexlansoprazole],0.708,0.614,0.925,1.52,0.629,1.1
NC(=O)c1cccc(-c2cccc(OC(=O)NC3CCCCC3)c2)c1,0.656,0.944,0.753,0.99,1.61,1.17
O=C(/C=C\n1cnc(-c2cc(C(F)(F)F)cc(C(F)(F)F)c2)n1)N1CC(F)(F)C1,3.83,3.69,3.2,2.48,3.62,4
